Results: ChEMBL document CHEMBL4513216, “Probing the Open Global Health Chemical Diversity Library for Multistage-Active Starting Points for Next-Generation Antimalarials” (ACS Infect Dis, 2020)
Screen size: about 69,000 compounds; about 8,600 (12%) showed an effect of 50% or more. The sample holds strong results, similar compounds and a random draw of the others, so the mix is not that of the screen.

Test system: Plasmodium berghei
Test: Screen against P. berghei liver stage (PbLuc), transformed with Luciferase, at 10uM
Assay type: functional, HepG2
Settings: tested at 10 uM

SMILES	INHIBITION [%]
C=C(C)COc1cccc(CNCc2nc3ccccc3c(=O)[nH]2)c1	28.5
c1cnc(N2CCCC3(CCN(Cc4ccncc4)C3)C2)nc1 (centres undefined)	42.6
Cc1cnn(CC2CCCCN2C(=O)c2nccnc2N)c1 (centres undefined)	-19.9
Cc1cc(=O)n(CC(=O)NCC2CCCO2)c(-c2ccccc2)n1 (centres undefined)	21
N#Cc1cccc(N2CCCC3(C2)CN(c2ncccn2)CCO3)n1 (centres undefined)	42.3
COCC(C)N(C)C(=O)NC1CCN(c2ncccn2)CC1 (centres undefined)	52.2
COCCN(Cc1cnn(C)c1)C(=O)C1COc2c(cccc2OC)C1 (centres undefined)	22.3
CCCNC(=O)NC(=O)CN1C=Nc2ccccc2S1(=O)=O	-3.7
OC(CN1CCN(Cc2ccccc2)CC1)C1CC1 (centres undefined)	-20.5
CCCN(C(=O)c1ccccn1)c1nc2c(s1)CCc1c-2cnn1C	63.1
Cn1ncc(C(=O)N2CCN(CCS(C)(=O)=O)CC2)c1Cl	30.95
CCS(=O)(=O)N1CCC(c2nc(C)c(C)c(N3CCCC3)n2)CC1	22.35
Cc1cc(CN2C[C@@H]3COC[C@]3(CN(C)C)C2)no1	18.8
CC(C)(O)C1CCN(C(=O)Nc2nc(-c3ccccc3)ns2)CC1	58.9
CCOc1ccc(Br)cc1-c1cc(N)[nH]n1	-21.3
CN(C)c1ncccc1CNc1snc(Cl)c1C#N	49.1
CCn1nc(CC(C)C)cc1C(=O)N1CC[C@@H](O)C1	26.8
CS(=O)(=O)N1CC[C@]2(C[C@H](Oc3ccccn3)CO2)C1	-23.4
CC(=O)NCc1ccc(C(=O)NC2CCc3nc(C)cn3C2)o1 (centres undefined)	17.945
CN(Cc1cnn(C)c1)C(=O)Cc1ccc2c(c1)OCCO2	-18.5
CN(C)C[C@]12COC[C@H]1CN(Cc1ccccn1)C2	87.7
O=C(CN1CC(c2nc(-c3cccs3)no2)C1)NCC1CCCO1 (centres undefined)	32.1
CC(NCCCN1CCCC1=O)c1cc(Br)ccc1O (centres undefined)	-1.3

SMILES	INHIBITION [%]
Cn1c(Cn2ccnc2)nnc1C1CCN(C(=O)c2cccnc2)CC1	-27.4
N#CCCCOc1cccnc1NC(=O)CCC1CCCC1	-12.1
CCc1cc(N2CCN(c3ccc(Cl)cn3)CC2)n2nccc2n1	81.2
c1ccc(CN2CCc3ncnc(-c4ccncc4)c3CC2)nc1	46.2
COc1ccc(C(=O)NCCN(C)C)c(I)c1	-0.217
Cc1nc(C2CCCN(C(=O)CCn3ccccc3=O)C2)no1 (centres undefined)	29.7
Cc1cccc(C)c1OC1CCN(Cc2ccn(C)c(=O)c2)CC1	58
COCCC(=O)Nc1cc(CC(C)(C)C)n[nH]1	-28.6
Fc1ccccc1CN1C[C@@H]2OCCN(c3ncccn3)[C@@H]2C1	42.7
O=C(c1cccs1)N1CCC2(CC1)CN(c1ccsc1)C(=O)CO2	22.9
COCCN(Cc1cccnc1)S(=O)(=O)c1cc(C)ccc1F	59.4
CN(C)Cc1cc(=O)n2c(n1)CN(C(=O)c1ccc[nH]1)CCC2	32.1
CCO[C@H]1CC[C@H]2[C@H]1OCCN2C(=O)COc1ccccc1	34.9
Cc1ccc(C(=O)N2CCC3(CCCN(c4ncc(F)cn4)C3)C2)cn1 (centres undefined)	36.7
CCOc1c(CNC2CSCCSC2)cccc1OC	24.9
CC(=O)NCC(=O)NCC1(O)CCN(c2cnccn2)C1 (centres undefined)	42.25
Cn1cnc2c1CCN(CCS(=O)(=O)c1ccccc1)C2	24.4
O=C(NCc1cccs1)[C@@H]1CC[C@@H]2[C@@H](CCN2CC2CCC2)O1	30.3
CS(=O)(=O)Cc1nc(CN2CCC(C(F)(F)F)CC2)cs1	52.2
Cc1cc(CC(C)Nc2nc(-c3cccnc3)nc3c2CNC3)[nH]n1 (centres undefined)	47.4
CS(=O)(=O)CCNC(=O)N1CC2(CCCC2)c2ccccc21	-8.91
COCCCOc1ccc(C(=O)N(C)Cc2cccc(O)c2)cn1	38
Cn1cnc2c1C(C(=O)N1CCCC1)N(CC1CC1)CC2 (centres undefined)	0.804

SMILES	INHIBITION [%]
Cc1csc(N2CCN(CC(=O)NCc3ccccn3)CC2C)n1 (centres undefined)	-19.605
COc1ncc(C2(O)CCN(Cc3cccs3)CC2)c(OC)n1	8.48
CNC(=O)C1CCCCN1C(=O)Cc1csc(-c2ccc(C)o2)n1 (centres undefined)	-7.72
Cc1csc(CNC(=O)N(C)Cc2ccc([S+](C)[O-])cc2)n1 (centres undefined)	20.6
Fc1ccc(-c2cnc(C3CCNCC3)cn2)cc1	37.85
O=C(CN1CCCCCC1)NCc1ccc2[nH]c(=O)[nH]c2c1	-20.1
Cn1nnc2c1CCN(Cc1ccncc1)C2COCC1CC1 (centres undefined)	35.4
CC(C)n1cc(CN2CCCN(C(=O)C(C)n3cncn3)CC2)cn1 (centres undefined)	26.4
CC(C)(C)c1nnc(CN2CCCC2Cn2cncn2)o1 (centres undefined)	32.707
COc1ccc(C2(NC(=O)CCn3cncn3)CCCCC2)cc1	62.6
Cc1cccc(C2CC(=O)Nc3c2c(=O)[nH]n3C(C)C)c1 (centres undefined)	71.3
COc1cccc(CCC2CCCN(C(=O)c3ccc(OC)o3)C2)c1 (centres undefined)	68.3
CN(CC(=O)NS(=O)(=O)c1cccs1)Cc1ccccc1	32
CO[C@@H]1CCN(S(=O)(=O)c2cn(C)cn2)[C@H]1Cc1ccncc1	39.4
Cc1ccc2nc(CN(C)Cc3n[nH]c4c3CCCCC4)[nH]c2c1C	69.6
CC(C)c1nnc2n1CCN(CCC(=O)N1CCc3ccccc31)C2	13.7
CNC(=O)[C@H]1C[C@@H]2CN(C(=O)c3ccccn3)C[C@@H]2N1S(C)(=O)=O	37.2
CC(=O)N1CCC(C(=O)NCc2cc[nH]n2)(c2ccccc2)CC1	-11.9
O=c1ccc(-c2ccccc2F)nn1CN1CCCCCC1	-22.9
Cc1cnn(CC2CCCCN2CC(=O)N(C)Cc2ccc(C)o2)c1 (centres undefined)	53.4
Cc1ccc2nc(C(=O)N3C[C@@H](C(=O)O)[C@H](c4cccnc4)C3)cn2c1	-10.1
CCN1CCOCC12CCN(C(=O)c1ccsc1)CC2	42.1
CN1CCOCC12CCN(Cc1nccs1)CC2	0.804
